Compound activity from PubChem.
A selection: hits, their analogues and other compounds. The true share with any hit is near 4.7%.
D1 agonist: activates the human D1 dopamine receptor; P21728; HEK293 T-REx D1 cells, calcium flux, agonist mode; 1% of 360,000 active; AID 504660; activation, % at 2 µM
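Agonism was scored from calcium flux recorded over 180 s (1 read/s) after pintool compound addition, following a 10-cycle baseline. Cells were inducible force-coupled HEK293 TREx D1, plated overnight at 30 C and loaded with no-wash calcium dye.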
D1 PAM: potentiators of human D1 dopamine receptor; HEK293 TREx D1 cells, calcium flux, dopamine EC20 potentiation; AID 504651; potentiation, % at 10 µM; 0.036% of 360,000 active; in the data active = potentiation above about 30%
D1 antag: antagonists of human D1 dopamine receptor. P21728. HEK293 TREx D1 cells, calcium flux, dopamine EC80; active compounds read low. activity change, negative = inhibition, % at 10 µM. 3.2% of 360,000 active; in the data active = activity change below about -30%
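Calcium flux readout: force-coupled, inducible Hek293 Trex D1 line, cells induced overnight at 30 C with tetracycline, dye-loaded 30–90 min at RT. Antagonism scored against EC80 dopamine challenge given 180 s after compound.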
TRHR PAM: TRH receptor (human) allosteric enhancement; TRHR cells, fluo-8 calcium fluorescence, EC20 TRH enhancement; P34981; 0.66% of 360,000 active; AID 493056; enhancement, % at 2 µM; in the data active = enhancement above about 30%
Target sequence (P34981 whole entry, looked up): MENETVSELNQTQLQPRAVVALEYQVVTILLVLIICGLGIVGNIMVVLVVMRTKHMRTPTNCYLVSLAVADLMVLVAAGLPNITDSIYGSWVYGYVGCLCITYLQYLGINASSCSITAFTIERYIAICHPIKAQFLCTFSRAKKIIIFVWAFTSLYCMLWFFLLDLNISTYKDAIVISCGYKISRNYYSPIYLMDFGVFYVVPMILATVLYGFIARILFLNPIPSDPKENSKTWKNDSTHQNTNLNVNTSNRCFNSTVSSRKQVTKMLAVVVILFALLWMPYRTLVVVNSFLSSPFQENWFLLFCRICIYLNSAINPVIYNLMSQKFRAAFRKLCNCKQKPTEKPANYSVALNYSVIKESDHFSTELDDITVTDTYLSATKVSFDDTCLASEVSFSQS
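TRHR-expressing cells loaded with fluo-8 calcium dye were read kinetically (ex 480/em 530) during compound addition, then stimulated with an EC20 of TRH (10 nM final). Enhancement of the Gq-mediated intracellular calcium response was scored.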
TRHR agonist: TRH receptor (human) agonism; 0.18% of 360,000 active; TRHR cells, calcium flux fluo-8, FDSS agonist mode; P34981; activation, % at 2 µM
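TRHR-expressing cells loaded with fluo-8 calcium dye; 23 nL library compound pin-transferred, kinetic FDSS fluorescence (Ex 480/Em 530) recorded about 180 s for agonist-induced calcium release, before a 10 nM TRH EC20 addition for potentiator mode.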
A number is an active result; - = inactive; . = no result shown. Cut-off read from the data, not from the text of the source, unless noted: active = activation above about 30%; inactive = the rest.

SMILES | D1 agonist | D1 PAM | D1 antag | TRHR PAM | TRHR agonist
COC(=O)c1ccc(NC(=O)CSc2nc3ccc(OC)cc3[nH]2)cc1 | - | - | -57.1 | - | -
CCCC(=O)Nc1ccc(C(=O)NCCc2ccc(F)cc2)cc1 | - | - | - | 34.1 | -
COc1ccc(-c2ccc(=O)n(CC(=O)Nc3ccc(N(C)C)cc3)n2)cc1 | - | - | - | - | -
COc1ccccc1N1CCN(c2nc(-c3ccc(C)cc3)nc3ccccc23)CC1 | - | - | - | - | -
Cc1cccc(C(=O)NNC(=S)NC(=O)c2cccs2)c1 | 76 | - | - | - | -
CCNC(=O)N1CCN(CCCC(c2ccc(F)cc2)c2ccc(F)cc2)CC1 | - | - | -73 | - | -
CC(NC(=O)c1ccccc1Cl)C(=O)Nc1ccc2c(c1)OCO2 (stereo unspecified) | - | - | -83 | - | -
CCc1cccc(NC(=O)CCn2c(=O)c3cccn3c3cccnc32)c1 | - | - | - | - | -
CSCCC(NS(=O)(=O)c1cccs1)C(=O)Nc1ccc(C)c(Cl)c1 (stereo unspecified) | - | - | -39 | - | -
O=C(NCCc1ccc(F)cc1)C(=O)NCC(c1cccs1)S(=O)(=O)c1cccs1 (stereo unspecified) | 42.0 | - | . | - | -
COc1ccccc1N1CCN(c2ccc(=O)n(CC(=O)O)n2)CC1 | - | - | - | - | -
Cc1cc(/C=N/NC(=O)CC#N)c(C)n1-c1ccc([N+](=O)[O-])cc1 | - | - | -37 | - | -
CCOC(=O)c1ccc(NC2(c3ccccc3)C(=O)c3ccccc3C2=O)cc1 | - | - | - | - | -
COc1ccccc1N(C(=O)c1ccncc1)c1nc(-c2ccc([N+](=O)[O-])cc2)cs1 | - | - | -38 | - | -
CN1CCN(CCCNC(=O)c2ccc(/C=C3\Oc4ccccc4N(Cc4ccccc4F)C3=O)cc2)CC1 | 103.1 | - | -46.8 | - | -
CCc1ccc(CNC(=O)c2ccc(NC(=O)N3CCCCc4ccccc43)cc2)cc1 | - | - | - | - | -
CCOc1ccc(NC(=O)Cc2ccccc2)c([N+](=O)[O-])c1 | - | - | - | - | -
CC(NC(=O)c1ccc(=O)oc1)c1ccccc1 (stereo unspecified) | - | - | -33.6 | - | -
COCCn1c(-c2ccc(Br)cc2)csc1=Nc1cccnc1 | - | - | -34 | - | -
COc1ccc(SCc2cc(=O)c3cc(Cl)ccc3[nH]2)cc1 | - | - | - | - | -
CCOC(=O)C1(CCc2ccccc2)CCN(C(=O)CN2C(=O)CSC2=O)CC1 | 48 | - | - | - | -
COc1cccc(-c2ccc3c(N)c(C(=O)Nc4ccc(Cl)cc4F)sc3n2)c1 | - | - | -31 | - | -
COc1cccc(CNS(=O)(=O)c2cc3c4c(c2)CCC(=O)N4CCC3)c1 | - | - | - | - | -
Cc1ccc(SCc2[nH]nc3c2C2(C(=O)Nc4ccc(F)cc42)C(C#N)=C(N)O3)cc1 (stereo unspecified) | - | - | - | - | -
COc1ccc(S(=O)(=O)Nc2cc(-c3cn4ccc(C)cc4n3)ccc2C)cc1OC | - | - | - | - | -
SMILES | D1 agonist | D1 PAM | D1 antag | TRHR PAM | TRHR agonist
CCOC(=O)c1cc(-c2ccccc2)n(CC(=O)Nc2ccccc2OCC)c1C | - | - | - | - | -
Cc1ccc(N(C(C)C(=O)N2CCCCC2)S(C)(=O)=O)cc1C (stereo unspecified) | - | - | - | - | -
Cc1ccc(-n2ncc3c(SCC(=O)NNC(=O)C(C)C)ncnc32)cc1 | - | - | -54 | - | -
CCN1C(=NCCCCO)N[C@@H](c2ccccc2)C(C(=O)OC)=C1C | - | - | - | - | -
COc1cc(CNCCCN2CCOCC2)cc(Br)c1OCc1ccc(Cl)cc1 | 72 | - | . | - | -
COC(=O)c1cccc(NC(=O)c2nn(C)c(=O)c3ccccc23)c1 | - | - | - | 40 | -
O=C(CCCCn1c(=O)c2ccccc2n(Cc2ccccc2Cl)c1=O)NCc1ccc2c(c1)OCO2 | - | - | - | - | -
COc1ccc(NC(=S)NCCc2c[nH]c3ccccc23)c(OC)c1 | - | - | -36 | - | -
NC(=O)COc1ccc(=O)n(-c2ccccc2)n1 | - | . | -42.2 | - | -
Cc1cc2c(n1-c1ccc(C(=O)NCc3ccc(OC(C)C)cc3)cc1)CCCC2 | - | - | - | - | -
Nc1nonc1-n1nnc(C(=O)N/N=C/c2cccc(F)c2)c1-c1ccccc1 | - | - | - | - | -
CCC1C/C(=C/c2ccco2)C(=O)/C(=C/c2ccco2)C1 (stereo unspecified) | 36.9 | - | - | - | -
CCN1CCCC1CNC(=O)Cn1nc(C)n2c(cc3cc(F)ccc32)c1=O (stereo unspecified) | - | - | - | 35 | -
Cc1ccc(C(c2cccc(Br)c2)c2c(C)[nH]c3ccccc23)s1 (stereo unspecified) | - | - | - | - | -
